Source: PubChem BioAssay (NCI)
This is part of a sample that, as a whole, favours compounds with a hit. Of some 83,000 tested, about 20% had one in any assay.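 For each line, cells grew in 96-well plates with the test compound present at a single concentration for 48 hours.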 Values without a mark were called inactive. Active and inactive are the calls of the source. Rule for the calls: active = growth percent below 10; inactive = the rest.

Key:
Assay in all cases: NCI-60 one-dose screen, 48 h (100 = growth as untreated, 0 = no growth, -100 = all killed)
Details in all cases: 10 µM unless noted
HCT-15 colon = system: HCT-15 colon
HT29 colon = system: HT29 colon
SNB-75 CNS = system: SNB-75 CNS
SNB-19 CNS = system: SNB-19 CNS
U251 CNS = system: U251 CNS
PC-3 prostate = system: PC-3 prostate
SK-MEL-5 melanoma = system: SK-MEL-5 melanoma
UACC-62 melanoma = system: UACC-62 melanoma
LOX IMVI melanoma = system: LOX IMVI melanoma
SK-MEL-28 melanoma = system: SK-MEL-28 melanoma

| Structure (SMILES) | growth (HCT-15 colon) | growth (HT29 colon) | growth (SNB-75 CNS) | growth (SNB-19 CNS) | growth (U251 CNS) | growth (PC-3 prostate) | growth (SK-MEL-5 melanoma) | growth (UACC-62 melanoma) | growth (LOX IMVI melanoma) | growth (SK-MEL-28 melanoma) |
| --- | --- | --- | --- | --- | --- | --- | --- | --- | --- | --- |
| C/C(=C(/c1ccc(Cl)cc1)c1ccc(OCCCN(C)C)cc1)c1ccc(Cl)cc1 | 50.4% | 16.3% | 96.4% | 97.3% | 75.9% | 84.8% | 93.8% | 109% | 78.1% | 99.5% |
| O=C(OC[C@@H]1CO1)c1cccc2c(=O)c3ccccc3[nH]c12 | -5.09% (active) | -7.33% (active) | -88.2% (active) | -7.9% (active) | -15.7% (active) |  | -90.9% (active) | -89.2% (active) | -78.1% (active) | -62.6% (active) |
| CC1(C)CC[C@]2(C(=O)N3CCOCC3)CC[C@]3(C)C(=CC[C@@H]4[C@@]5(C)C/C(=C/c6ccncc6)C(=O)C(C)(C)[C@@H]5CC[C@]43C)[C@@H]2C1 | 7.19% (active) | 5.31% (active) | 43% | 47.5% | 18.4% |  | -63.5% (active) | 2.88% (active) | -84% (active) | -14.4% (active) |
| O=C1/C(=C/c2ccc(C(F)(F)F)cc2)COc2ccc(O)c(O)c21 | -6.49% (active) | 8.23% (active) | 33.4% | 27.1% | -50.6% (active) |  | 68.5% | 12.2% | -90.8% (active) | 72.1% |
| Cn1c(=O)c2c(nc(NC3=NS(=O)(=O)c4ccccc43)n2Cc2ccccc2)n(C)c1=O | 98.4% | 111% | 93.1% | 96.1% | 104% |  | 99.4% | 91.5% | 95.6% | 107% |
| OC(c1ccccc1)(c1ccccc1)c1ccccc1-c1ccccc1 | 90.7% | 73.4% | 94.1% | 94% | 92.8% |  | 96.4% | 79.2% | 87.2% |  |
| COc1ccc(Cc2nnc(Nc3nc4ccccc4s3)s2)cc1 | 92.4% | 110% | 92.2% | 94.2% | 98.2% | 108% | 96.5% | 89.6% | 96.4% | 92.3% |
| O=C(Cn1nnc2ccccc21)N/N=C/c1ccccc1F | 106% | 99.5% | 95.2% | 103% | 97.1% |  | 102% | 88.5% | 101% | 108% |
| c1ccc(CCc2ccccc2-c2cc(-c3ccccc3)on2)cc1 | 83.6% | 68.2% | 80.5% | 90.3% | 95.3% | 89.1% | 78.9% | 71.1% | 92.2% | 93.9% |
| CN1CCN(C(=O)c2cc(-c3ccc4ncnc(N5CCc6cc(F)c(Cl)cc65)c4c3)cnc2N)CC1 | 5.57% (active) | 13.6% | -35.3% (active) | 13% | 15.4% | 1.89% (active) | -97.1% (active) | -52.1% (active) | -41.4% (active) | -0.0571% (active) |
| COC(=O)c1c2c(c(C)[n+]([O-])c1C)C(=O)C=CC2=O | -64.8% (active) | 0.769% (active) | -49.1% (active) | -23.8% (active) | -40.8% (active) |  | -98.5% (active) | -72.8% (active) | -86% (active) | -82.9% (active) |
| CC(C)(C)c1cc(C=Nc2cccc(C(F)(F)F)c2)c(O)c(C(C)(C)C)c1 | 83.7% | 81% | 83.6% | 93.9% | 77.6% | 80.2% | 99.9% | 101% | 101% | 107% |
| C=C1C(=O)O[C@H]2[C@H]1CC/C(COC(=O)NCc1ccc(Cn3c(=O)sn(-c4ccc(OC)cc4)c3=O)cc1)=C\CC[C@@]1(C)O[C@@H]21 | 4.27% (active) | -15.5% (active) | 96% | 94.8% | 77.7% | 70.3% | 97.9% | 60.7% | 25% | 71% |
| C=C1C(=O)O[C@H]2[C@H]1CC/C(COC(=O)/C=C\C(=O)NCc1ccc(Cn3c(=O)sn(-c4ccccc4)c3=O)cc1)=C\CC[C@@]1(C)O[C@@H]21 | 42.4% | 50.8% | 98% | 107% | 84.3% |  | 106% | 85% | 76% | 94.4% |
| C=CC1(C)C(O[Si](C)(C)C(C)(C)C)CC2C3OC(=O)NC31c1cccc3c1[C@H](C(=O)N3C)C2(C)C (some centres undefined) | 32.2% | 57.2% | 74.4% | 78.7% |  | 10.6% | 25.9% | 29.4% | 63% | 63.7% |
| O=C(CN1C(=O)/C(=C/c2ccco2)SC1=S)NCCc1c[nH]c2ccc(F)cc12 | 101% | 112% | 78% | 102% |  | 94% | 99.6% | 87.8% | 96.9% | 112% |
